Laboratory results as given in PubChem BioAssay.
For some assays here: Entries with a potency or affinity are not part of this list. Active and inactive are the calls of the source. Unless noted, the rule behind the calls is not given here.

Key:
[1] = antimalarial activity against Dd2 strain (AID 2302;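 active = growth inhibition above 50% at the single 2 µM test dose, taken to imply half-maximal potency below 2 µM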;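 note: 0% = DMSO untreated growth and 100% = chloroquine plus artemisinin killed control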); conditions: P. falciparum Dd2 in RBCs, LDH growth readout, 72 h; at 2 µM; hits give high values
[2] = HepG2 cytotoxicity, primary screen, cytotoxicity control for P. falciparum antimalarial project, cell-based, ATP luminescence (AID 2303;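 active = inhibition above 50%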;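 note: 0% = DMSO wells and 100% = digitonin-killed cells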); conditions: HepG2 viability, 24-48 h, at 10 µM, hits give high values
[3] = biological target: L-lactate dehydrogenase (Plasmodium falciparum (isolate CDC / Honduras)) (UniProt Q27743); experiment: PfLDH activity inhibition – cell lysate, 3D7 strain, counter-screen for P. falciparum growth inhibition project (AID 2304);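 note: 0% = vehicle and 100% = reference inhibitor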; conditions: P. falciparum 3D7 crude extract, LDH APAD/NBT absorbance; at 2 µM; hits give high values
L-lactate dehydrogenase (Plasmodium falciparum (isolate CDC / Honduras)), sequence (Q27743 whole entry, looked up): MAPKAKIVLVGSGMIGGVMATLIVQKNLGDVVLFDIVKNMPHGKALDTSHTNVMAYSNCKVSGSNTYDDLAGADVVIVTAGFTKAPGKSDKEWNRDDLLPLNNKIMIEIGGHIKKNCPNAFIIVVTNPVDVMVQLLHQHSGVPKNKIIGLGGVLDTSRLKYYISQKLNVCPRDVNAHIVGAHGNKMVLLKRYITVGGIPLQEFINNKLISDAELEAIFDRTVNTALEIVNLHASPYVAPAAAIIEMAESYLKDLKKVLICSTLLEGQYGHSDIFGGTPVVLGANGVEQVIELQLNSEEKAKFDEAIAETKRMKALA

[4] = inhibition of 3D7 malaria parasite growth – strain 3D7 (AID 2306);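 note: 0% = DMSO wells and 100% = chloroquine plus artemisinin control wells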; conditions: P. falciparum 3D7 erythrocytic growth, LDH absorbance, 72 h; at 2 µM; hits give high values
[5] = biological target: Calcium-dependent protein kinase 1 (Plasmodium falciparum (isolate 3D7)) (UniProt P62344); experiment: PfCDPK1 kinase inhibitors, biochemical, TCAMS library (AID 1159585; cut-off not given, nearly all actives have IC50 up to about 0.98 µM;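 note: inhibitors leave more ATP so luminescence rises with inhibition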); conditions: recombinant PfCDPK1, Kinase-Glo ATP depletion luminescence
Calcium-dependent protein kinase 1 (Plasmodium falciparum (isolate 3D7)), sequence (P62344 whole entry, looked up): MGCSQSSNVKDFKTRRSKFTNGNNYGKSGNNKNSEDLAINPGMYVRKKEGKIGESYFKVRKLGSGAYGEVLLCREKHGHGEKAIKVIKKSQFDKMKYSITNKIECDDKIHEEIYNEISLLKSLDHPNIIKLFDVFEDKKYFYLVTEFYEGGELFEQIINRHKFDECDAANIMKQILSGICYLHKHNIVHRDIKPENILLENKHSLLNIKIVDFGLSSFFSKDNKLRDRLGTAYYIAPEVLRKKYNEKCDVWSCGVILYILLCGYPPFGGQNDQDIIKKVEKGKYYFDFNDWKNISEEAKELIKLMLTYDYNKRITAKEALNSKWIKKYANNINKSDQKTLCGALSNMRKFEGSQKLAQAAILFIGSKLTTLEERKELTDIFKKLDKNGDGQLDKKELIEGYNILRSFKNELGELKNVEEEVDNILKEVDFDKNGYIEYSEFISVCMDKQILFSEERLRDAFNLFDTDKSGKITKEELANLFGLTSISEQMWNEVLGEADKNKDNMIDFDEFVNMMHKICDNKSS

[6] = biological target: Plasmodium falciparum protein kinase 6 (PK6, PF3D7_1337100) (UniProt Q8IDW1); experiment: PfPK6 kinase inhibitors, biochemical, TCAMS library (AID 1159586); conditions: recombinant PfPK6, Kinase-Glo ATP depletion luminescence
Plasmodium falciparum protein kinase 6 (PK6, PF3D7_1337100), sequence (Q8IDW1 1-305): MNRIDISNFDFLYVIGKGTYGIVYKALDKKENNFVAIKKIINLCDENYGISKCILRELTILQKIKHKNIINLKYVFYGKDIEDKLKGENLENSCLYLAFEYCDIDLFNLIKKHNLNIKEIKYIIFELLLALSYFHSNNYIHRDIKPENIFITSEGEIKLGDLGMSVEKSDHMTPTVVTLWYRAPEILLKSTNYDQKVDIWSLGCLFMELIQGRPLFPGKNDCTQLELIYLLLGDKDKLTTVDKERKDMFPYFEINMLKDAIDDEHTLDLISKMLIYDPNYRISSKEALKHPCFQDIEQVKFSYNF

[7] = biological target: Protein kinase 7 (PK7), Plasmodium falciparum 3D7 (PF3D7_0213400) (UniProt Q7YTF7); experiment: inhibition of Plasmodium PK7 catalytic activity – biochemical, TCAMS antimalarial set, Kinase-Glo luminescence (AID 1159587); conditions: recombinant PfPK7, Kinase-Glo ATP depletion luminescence
Protein kinase 7 (PK7), Plasmodium falciparum 3D7 (PF3D7_0213400), sequence (Q7YTF7 1-343): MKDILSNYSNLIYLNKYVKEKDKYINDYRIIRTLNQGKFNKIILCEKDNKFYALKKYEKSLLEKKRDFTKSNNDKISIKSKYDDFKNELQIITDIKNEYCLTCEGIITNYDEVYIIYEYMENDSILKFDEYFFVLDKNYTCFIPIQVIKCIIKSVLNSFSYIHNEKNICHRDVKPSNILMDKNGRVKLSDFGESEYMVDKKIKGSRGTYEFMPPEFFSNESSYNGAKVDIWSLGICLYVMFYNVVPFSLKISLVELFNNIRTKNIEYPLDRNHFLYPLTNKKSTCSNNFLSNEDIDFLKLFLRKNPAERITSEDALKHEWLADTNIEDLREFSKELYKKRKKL

[8] = biological target: Calcium-dependent protein kinase 4 (Plasmodium falciparum (isolate 3D7)) (UniProt Q8IBS5); experiment: PfCDPK4 kinase inhibitors, biochemical, TCAMS library (AID 1159588; cut-off not given, nearly all actives have IC50 up to about 0.91 µM); conditions: recombinant PfCDPK4, Kinase-Glo ATP depletion luminescence
Calcium-dependent protein kinase 4 (Plasmodium falciparum (isolate 3D7)), sequence (Q8IBS5 whole entry, looked up): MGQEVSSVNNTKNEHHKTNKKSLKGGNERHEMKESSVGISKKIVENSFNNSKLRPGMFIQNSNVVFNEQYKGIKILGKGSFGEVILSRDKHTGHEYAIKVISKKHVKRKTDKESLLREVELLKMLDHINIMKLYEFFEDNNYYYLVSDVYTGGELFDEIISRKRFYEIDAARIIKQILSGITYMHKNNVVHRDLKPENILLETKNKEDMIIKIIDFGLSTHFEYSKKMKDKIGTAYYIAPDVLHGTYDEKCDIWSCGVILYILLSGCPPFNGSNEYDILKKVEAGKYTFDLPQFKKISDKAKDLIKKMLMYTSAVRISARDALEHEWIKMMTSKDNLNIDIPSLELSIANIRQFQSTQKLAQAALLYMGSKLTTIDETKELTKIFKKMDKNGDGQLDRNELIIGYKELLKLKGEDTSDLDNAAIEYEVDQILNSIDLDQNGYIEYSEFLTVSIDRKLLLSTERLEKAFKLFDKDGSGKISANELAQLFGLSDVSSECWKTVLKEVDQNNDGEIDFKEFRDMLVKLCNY

CC1(C)N=C(N)NC(NOCCCCCCONC2=NC(C)(C)N=C(N)N2)=N1
active: growth inhibition [1] 98% | growth inhibition [4] 95%
inactive: inhibition [2] 34% | inhibition [3] -4% | outcome [5] | outcome [6] | outcome [7] | outcome [8]

Clc1ccc(-c2cc(-c3csc(NCCN4CCOCC4)n3)on2)c(Cl)c1
active: growth inhibition [1] 86% | growth inhibition [4] 97%
inactive: inhibition [2] 39% | inhibition [3] -3% | outcome [5] | outcome [6] | outcome [7] | outcome [8]

O=S(=O)(NCCN1CCCC1)c1ccc(-c2ccc(CNCc3ccc(F)cc3)cc2)cc1F
active: growth inhibition [4] 82%
inactive: growth inhibition [1] 21% | inhibition [2] 40% | inhibition [3] 2% | outcome [5] | outcome [6] | outcome [7] | outcome [8]

COCCn1c(Sc2ccc(C#N)c([N+](=O)[O-])c2)nnc1-c1ccc(N(C)C)cc1
inactive: inhibition [2] 2% | inhibition [3] -6% | outcome [5] | outcome [6] | outcome [7] | outcome [8]
active: growth inhibition [1] 66% | growth inhibition [4] 89%

CC(C)C[C@H](NC(=O)c1cc2ccccc2s1)C(=O)N[C@H]1CCN(Cc2ccc(I)c(OC3CCN(C)C3)c2)C1 (stereo not given in full)
inactive: inhibition [3] 4% | outcome [5] | outcome [6] | outcome [7] | outcome [8]
active: growth inhibition [1] 95% | inhibition [2] 99% | growth inhibition [4] 100%

Cc1ccc(S(=O)(=O)N(CCCN2CCN(C)CC2)Cc2csc(-c3ccc(CNCc4ccccc4)cc3)n2)cc1
active: growth inhibition [1] 90% | growth inhibition [4] 97%
inactive: inhibition [2] 15% | inhibition [3] 3% | outcome [5] | outcome [6] | outcome [7] | outcome [8]

CCc1ccccc1N1CCN(CCCC(=O)c2ccc(NC(=O)c3cc(Cl)cc(Cl)c3)cc2)CC1
inactive: growth inhibition [1] 46% | inhibition [2] 16% | inhibition [3] 1% | outcome [5] | outcome [6] | outcome [7] | outcome [8]
active: growth inhibition [4] 99%

Cc1noc(C)c1-c1cccc(CNCc2cccc(-c3cccc(-c4nc5ccccc5[nH]4)c3)c2)c1
active: growth inhibition [1] 54% | growth inhibition [4] 102%
inactive: inhibition [2] 22% | inhibition [3] 2% | outcome [5] | outcome [6] | outcome [7] | outcome [8]

COc1cc2c(c(Cl)c1OC)CCN(C(=O)C(F)(F)F)CC2c1ccccc1 (stereo not given)
active: growth inhibition [1] 101% | growth inhibition [4] 101%
inactive: inhibition [2] 7% | inhibition [3] 8% | outcome [5] | outcome [6] | outcome [7] | outcome [8]

Cc1ccc2cc(NC(=O)c3cccc(C(=O)Nc4ccc5nc(C)ccc5c4)n3)ccc2n1
inactive: growth inhibition [1] 23% | inhibition [2] 21% | inhibition [3] 4% | outcome [5] | outcome [6] | outcome [7] | outcome [8]
active: growth inhibition [4] 92%

Cc1cccc2[nH]c(-c3ccc(-c4cccc(CNCc5cccc(N)c5)c4)s3)nc12
inactive: inhibition [2] 15% | inhibition [3] -4% | outcome [5] | outcome [6] | outcome [7] | outcome [8]
active: growth inhibition [1] 85% | growth inhibition [4] 102%

CCN(CC)CCN(Cc1ccc(-c2ccc(C(F)(F)F)cc2)cc1)C(=O)Cn1c(CCc2cccc(F)c2F)nc(=O)c2ccc(F)cc21
inactive: growth inhibition [1] 41% | inhibition [2] 14% | inhibition [3] 3% | outcome [5] | outcome [6] | outcome [7] | outcome [8]
active: growth inhibition [4] 98%

CCn1cc(CN2CCCC(C(=O)Nc3ccc(-c4nc5ccccc5[nH]4)cc3)C2)cn1 (stereo not given)
inactive: growth inhibition [1] 26% | inhibition [2] 8% | inhibition [3] -1% | outcome [5] | outcome [6] | outcome [7] | outcome [8]
active: growth inhibition [4] 100%

O=C(Nc1ccccc1)N(Cc1ccc(-c2ccc(CNC3CCCC3)cc2)cc1)C1CCN(Cc2ccccc2)CC1
inactive: inhibition [2] 34% | inhibition [3] -5% | outcome [5] | outcome [6] | outcome [7] | outcome [8]
active: growth inhibition [1] 61% | growth inhibition [4] 100%

Cc1cccc2[nH]c(-c3cccc(-c4cccc(CNCc5ccccc5)c4)c3)nc12
active: growth inhibition [1] 56% | growth inhibition [4] 101%
inactive: inhibition [2] 3% | inhibition [3] -1% | outcome [5] | outcome [6] | outcome [7] | outcome [8]

CCCCCN1CCC(NS(=O)(=O)c2cccc(C(=O)Nc3cccc(C(F)(F)F)c3)c2)C1 (stereo not given)
active: growth inhibition [4] 86%
inactive: growth inhibition [1] 17% | inhibition [2] 25% | inhibition [3] -5% | outcome [5] | outcome [6] | outcome [7] | outcome [8]

CC(C)(C)C(=O)Nc1c(-c2cc(=O)oc3cc4c(cc23)CCC4)oc2ccccc12
active: growth inhibition [1] 100% | growth inhibition [4] 101%
inactive: inhibition [2] -5% | inhibition [3] 3% | outcome [5] | outcome [6] | outcome [7] | outcome [8]

COc1ccc2c(c1)S(=O)(=O)N=C(N1CCCC1c1ccc(Cl)c(Cl)c1)N2C (stereo not given)
active: growth inhibition [4] 89%
inactive: growth inhibition [1] 19% | inhibition [2] -2% | inhibition [3] 0% | outcome [5] | outcome [6] | outcome [7] | outcome [8]

Clc1ccc(Nc2nc(-c3ccccn3)cs2)nc1
inactive: inhibition [2] 36% | inhibition [3] -1% | outcome [5] | outcome [6] | outcome [7] | outcome [8]
active: growth inhibition [1] 90% | growth inhibition [4] 95%

CN(C(=O)NCCc1ccccc1)C1CCN(CCCCCNC(=O)/C=C/c2ccc(Cl)c(Cl)c2)CC1
inactive: growth inhibition [1] 11% | inhibition [2] 43% | inhibition [3] -7% | outcome [5] | outcome [6] | outcome [7] | outcome [8]
active: growth inhibition [4] 93%

CCOC(=O)c1c(C)n(-c2ccccc2)c2ccc(O)cc12
inactive: inhibition [2] -7% | inhibition [3] -4% | outcome [5] | outcome [6] | outcome [7] | outcome [8]
active: growth inhibition [1] 87% | growth inhibition [4] 101%

COc1cccc(NC(=O)Nc2c(-c3cccc(C(F)(F)F)c3)c(C(F)(F)F)nn2C)c1
active: growth inhibition [4] 93%
inactive: growth inhibition [1] 30% | inhibition [2] 2% | inhibition [3] 7% | outcome [5] | outcome [6] | outcome [7] | outcome [8]

O=C(Nc1ccc(-c2ccccc2)cc1)Nc1cccc(OCCN2CCCC2)c1
inactive: growth inhibition [1] 14% | inhibition [2] 11% | inhibition [3] -2% | outcome [5] | outcome [6] | outcome [7] | outcome [8]
active: growth inhibition [4] 94%

O=C(NCCCCN1CC=C(c2ccc3c(c2OCc2ccccc2)CCCC3)CC1)c1ccc(-c2ccc(C(F)(F)F)cc2)cc1
active: growth inhibition [1] 82% | growth inhibition [4] 97%
inactive: inhibition [2] 19% | inhibition [3] -5% | outcome [5] | outcome [6] | outcome [7] | outcome [8]

O=C(/C=C/c1ccc(Cl)cc1)NCCCCCN1CCCC(C(=O)Nc2ccc(F)c(Cl)c2)C1 (stereo not given)
active: growth inhibition [4] 94%
inactive: growth inhibition [1] 6% | inhibition [2] 27% | inhibition [3] 7% | outcome [5] | outcome [6] | outcome [7] | outcome [8]

COc1ccccc1C(=O)Nc1ccc(Nc2nc(C)cc(N(C)C)n2)cc1
inactive: inhibition [2] 1% | inhibition [3] 3% | outcome [5] | outcome [6] | outcome [7] | outcome [8]
active: growth inhibition [1] 76% | growth inhibition [4] 100%

Cc1ccc(N2C(=O)C3C(C2=O)[C@]2(c4ccccc4)C(=O)[C@@]3(c3ccccc3)C(c3ccccc3)=C2c2ccccc2)cc1 (stereo not given in full)
inactive: inhibition [2] 17% | inhibition [3] -2% | outcome [5] | outcome [6] | outcome [7] | outcome [8]
active: growth inhibition [1] 96% | growth inhibition [4] 92%

FC(F)(F)c1ccc2nc(-c3ccc(-c4cccc(CNCC5CCCO5)c4)cc3)[nH]c2c1 (stereo not given)
active: growth inhibition [1] 100% | growth inhibition [4] 101%
inactive: inhibition [2] 36% | inhibition [3] -5% | outcome [5] | outcome [6] | outcome [7] | outcome [8]

COc1ccc(CNCCCCCCCNCc2ccc(Cl)c(Cl)c2)cc1Cl
active: growth inhibition [4] 90%
inactive: growth inhibition [1] 18% | inhibition [2] 27% | inhibition [3] 4% | outcome [5] | outcome [6] | outcome [7] | outcome [8]

CC(=O)Nc1ccc(-c2nc3ccc(-c4nc5ccc(NC(C)=O)cc5[nH]4)cc3[nH]2)cc1
active: growth inhibition [1] 99% | growth inhibition [4] 99%
inactive: inhibition [2] -13% | inhibition [3] -2% | outcome [5] | outcome [6] | outcome [7] | outcome [8]

CC(C)C1=NCc2ccc([N+](=O)[O-])cc2C(=O)N1
active: growth inhibition [4] 98%
inactive: growth inhibition [1] -1% | inhibition [2] 6% | inhibition [3] 4% | outcome [5] | outcome [6] | outcome [7] | outcome [8]

O=C(Nc1ccc(Cn2ncc(N3CCCNCC3)c(Cl)c2=O)cc1)Nc1ccc(C(F)(F)F)cc1
active: growth inhibition [1] 58% | growth inhibition [4] 90%
inactive: inhibition [2] 12% | inhibition [3] 4% | outcome [5] | outcome [6] | outcome [7] | outcome [8]

CCN(CC)CCCC(C)Nc1cc(C)nc2cc(Cl)ccc12 (stereo not given)
inactive: growth inhibition [1] 7% | inhibition [2] 9% | inhibition [3] 5% | outcome [5] | outcome [6] | outcome [7] | outcome [8]
active: growth inhibition [4] 100%

CC(=O)c1cccc(NC(=O)c2ccc(Cl)c(S(=O)(=O)N3CCc4ccccc43)c2)c1
inactive: growth inhibition [1] 11% | inhibition [2] 13% | inhibition [3] 0% | outcome [5] | outcome [6] | outcome [7] | outcome [8]
active: growth inhibition [4] 93%

COc1ccc(NCc2cccc(-c3cccc(CNCCc4ccccc4)c3)c2)cc1
active: growth inhibition [4] 96%
inactive: growth inhibition [1] 14% | inhibition [2] 41% | inhibition [3] 0% | outcome [5] | outcome [6] | outcome [7] | outcome [8]

Nc1nc(N)c2c(ccc3c2ccn3Cc2cccc3ccccc23)n1
active: growth inhibition [1] 95% | inhibition [2] 65% | growth inhibition [4] 99%
inactive: inhibition [3] -3% | outcome [5] | outcome [6] | outcome [7] | outcome [8]

C=CCOc1ccccc1CNCC(O)c1cc(Br)cs1 (stereo not given)
active: growth inhibition [1] 72% | growth inhibition [4] 93%
inactive: inhibition [2] 25% | inhibition [3] -4% | outcome [5] | outcome [6] | outcome [7] | outcome [8]

Cc1ccc(NC(=O)Nc2ccc(I)c(OCCN(C)C)c2)cc1Cl
inactive: growth inhibition [1] 22% | inhibition [2] 11% | inhibition [3] -4% | outcome [5] | outcome [6] | outcome [7] | outcome [8]
active: growth inhibition [4] 98%

COc1ccc(NC(=O)[C@H](CC(C)C)Nc2cc(C)nc(NCCc3ccccc3OC)n2)cc1
inactive: inhibition [2] 9% | inhibition [3] -3% | outcome [5] | outcome [6] | outcome [7] | outcome [8]
active: growth inhibition [1] 68% | growth inhibition [4] 99%

COc1cc(CN2CCC(CO)(Cc3cccc(C(F)(F)F)c3)CC2)c(Cl)cc1O
active: growth inhibition [1] 64% | growth inhibition [4] 99%
inactive: inhibition [2] 12% | inhibition [3] 6% | outcome [5] | outcome [6] | outcome [7] | outcome [8]
